Assay results: PubChem BioAssay (NCI)
About 83,000 compounds went through this panel and 20% of them were active in at least one assay; those are over-represented in the sample as a whole.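 Each cell line was grown in a 96-well plate and treated with one concentration of compound for 48 hours. Values below 10 were considered active.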 The source made the active and inactive calls.

Experiments:
Experiment in all cases: NCI-60 one-dose screen, 48 h (100 = growth as untreated, 0 = no growth, -100 = all killed)
Conditions in all cases: 10 µM unless noted
SR leukemia = test system: SR leukemia
RPMI-8226 leukemia = test system: RPMI-8226 leukemia
OVCAR-8 ovarian = test system: OVCAR-8 ovarian
OVCAR-5 ovarian = test system: OVCAR-5 ovarian
OVCAR-4 ovarian = test system: OVCAR-4 ovarian
SK-OV-3 ovarian = test system: SK-OV-3 ovarian
IGROV1 ovarian = test system: IGROV1 ovarian
HS 578T breast = test system: HS 578T breast
NCI/ADR-RES ovarian = test system: NCI/ADR-RES ovarian
OVCAR-3 ovarian = test system: OVCAR-3 ovarian

Measured: growth

O=C(/C=C/c1csc(Br)n1)NO
inactive: SR leukemia 13.8% | OVCAR-8 ovarian 22.3% | OVCAR-5 ovarian 10.7% | OVCAR-4 ovarian 65.1% | SK-OV-3 ovarian 38.2% | IGROV1 ovarian 16.7% | HS 578T breast 44.3%
active: RPMI-8226 leukemia 9.04% | NCI/ADR-RES ovarian 1.04%

COc1ccc(C2c3[nH]c4ccc(Cl)cc4c3CCN2c2oc(CO)nc2C#N)cc1 (stereo unspecified)
inactive: SR leukemia 17.4% | RPMI-8226 leukemia 46.3% | OVCAR-8 ovarian 45.9% | OVCAR-5 ovarian 78.1% | SK-OV-3 ovarian 101% | IGROV1 ovarian 39.4% | OVCAR-3 ovarian 46.7% | HS 578T breast 69.1% | NCI/ADR-RES ovarian 43%

CN1CCN(c2ccc(Nc3nc(NCCNC(=O)c4ccccc4)c4sccc4n3)cc2)CC1
active: SR leukemia 5.68%
inactive: RPMI-8226 leukemia 33.4% | OVCAR-8 ovarian 62.4% | OVCAR-5 ovarian 84.1% | SK-OV-3 ovarian 123% | IGROV1 ovarian 87.9% | OVCAR-3 ovarian 76.9% | HS 578T breast 81% | NCI/ADR-RES ovarian 91.7%

Oc1ccc(-c2nc3ccc(/C(=N\N=C\c4ccc(Cl)cc4)c4ccccc4)cc3[nH]2)cc1
inactive: SR leukemia 62.1% | RPMI-8226 leukemia 33.9% | OVCAR-8 ovarian 82.9% | OVCAR-5 ovarian 97.1% | SK-OV-3 ovarian 106% | IGROV1 ovarian 89.9% | HS 578T breast 98.3% | NCI/ADR-RES ovarian 93%

CN1CCC[C@]2(C)[C@H]3CC[C@@H]4[C@@H]5[C@H]6OC[C@@]5(CCC6(C)C)CC[C@@]4(C)[C@]3(C)CC[C@H]2C1(C)C
active: SR leukemia 5.47%
inactive: RPMI-8226 leukemia 30.2% | OVCAR-8 ovarian 22.3% | OVCAR-5 ovarian 103% | SK-OV-3 ovarian 118% | IGROV1 ovarian 77.8% | HS 578T breast 99% | NCI/ADR-RES ovarian 95.5%

c1ccc(-c2cn3c(-c4c[nH]c5ccccc45)csc3n2)cc1
inactive: SR leukemia 61.7% | RPMI-8226 leukemia 31.2% | OVCAR-8 ovarian 65.5% | OVCAR-5 ovarian 87.8% | OVCAR-4 ovarian 61.9% | SK-OV-3 ovarian 87.3% | IGROV1 ovarian 62.2% | HS 578T breast 68.9% | NCI/ADR-RES ovarian 91.8%

CN1CCN(c2ccc(Nc3nc(NCCNS(=O)(=O)c4ccc5ccccc5c4)c4sccc4n3)cc2)CC1
active: SR leukemia -21.3%
inactive: RPMI-8226 leukemia 49.8% | OVCAR-8 ovarian 60.3% | OVCAR-5 ovarian 90.1% | OVCAR-4 ovarian 82.3% | SK-OV-3 ovarian 128% | IGROV1 ovarian 82.3% | HS 578T breast 75% | NCI/ADR-RES ovarian 90.3%

Cc1cc(=O)oc2cc(OCCCOc3ccc(/C=C/C(=O)Nc4ccc(Br)cc4)cc3)ccc12
inactive: SR leukemia 51.8% | RPMI-8226 leukemia 75.6% | OVCAR-8 ovarian 83.9% | OVCAR-5 ovarian 95.4% | OVCAR-4 ovarian 105% | SK-OV-3 ovarian 98.2% | IGROV1 ovarian 72.7% | HS 578T breast 76.3% | NCI/ADR-RES ovarian 64.6%

CCCCCCNC(=O)Oc1ccc(/C(=C(/C)c2ccc(OC)cc2)c2ccc(OCCN3CCCCCC3)cc2)cc1
inactive: OVCAR-8 ovarian 41.8% | OVCAR-5 ovarian 61.1% | OVCAR-4 ovarian 47.1% | SK-OV-3 ovarian 66.1% | IGROV1 ovarian 47% | NCI/ADR-RES ovarian 48.2%
active: SR leukemia -6.81% | RPMI-8226 leukemia -2.43% | HS 578T breast 9.93%

NS(=O)(=O)c1cccc(Nc2nc(SCC(=O)c3ccc(Cl)cc3)nc3c2CCC3)c1
inactive: SR leukemia 98.7% | RPMI-8226 leukemia 97.3% | OVCAR-8 ovarian 82.8% | OVCAR-5 ovarian 103% | OVCAR-4 ovarian 95.8% | SK-OV-3 ovarian 95.7% | IGROV1 ovarian 99.8% | HS 578T breast 81% | NCI/ADR-RES ovarian 96.7%

O=C(Nc1cccc(C(F)(F)F)c1)N1CCN(c2cc(-c3cn(-c4ccccc4)nc3-c3cccc(O)c3)ccn2)CC1
inactive: SR leukemia 27.6% | RPMI-8226 leukemia 27.8% | OVCAR-8 ovarian 31.4% | OVCAR-5 ovarian 82.3% | SK-OV-3 ovarian 84.7% | IGROV1 ovarian 43.3% | OVCAR-3 ovarian 54.4% | HS 578T breast 53.5% | NCI/ADR-RES ovarian 28.5%

O=S(=O)(NCCCNc1nccc(-c2[nH]c(-c3ccccc3)nc2-c2ccc(F)c(O)c2)n1)c1cccc(F)c1
inactive: SR leukemia 36.7% | RPMI-8226 leukemia 45% | OVCAR-8 ovarian 82% | OVCAR-5 ovarian 147% | SK-OV-3 ovarian 113% | IGROV1 ovarian 105% | OVCAR-3 ovarian 123% | HS 578T breast 101% | NCI/ADR-RES ovarian 103%

Oc1[nH]c2ccc(Cl)cc2c1N=Nc1nc(N=Nc2c(O)[nH]c3ccc(Cl)cc23)nc(N2CCCCC2)n1
inactive: SR leukemia 24.5% | RPMI-8226 leukemia 57% | OVCAR-8 ovarian 25.9% | OVCAR-5 ovarian 38.2% | SK-OV-3 ovarian 94.5% | IGROV1 ovarian 22.9% | OVCAR-3 ovarian 76.9% | HS 578T breast 36.2% | NCI/ADR-RES ovarian 101%

CC(C)(C)Nc1nc2c(OCCc3ccccc3)cccn2c1-c1cccc(Oc2ccccc2)c1
inactive: OVCAR-8 ovarian 10.2% | OVCAR-5 ovarian 17.7% | IGROV1 ovarian 34% | OVCAR-3 ovarian 24% | HS 578T breast 13.9%
active: SR leukemia 3.9% | RPMI-8226 leukemia 4.94% | SK-OV-3 ovarian -1.76% | NCI/ADR-RES ovarian 7.94%

O=C(O)CC1CCN(c2ccc3nnc(Cl)n3n2)CC1
inactive: SR leukemia 110% | RPMI-8226 leukemia 111% | OVCAR-8 ovarian 104% | OVCAR-5 ovarian 97.3% | OVCAR-4 ovarian 108% | SK-OV-3 ovarian 96.2% | IGROV1 ovarian 102% | HS 578T breast 102% | NCI/ADR-RES ovarian 98.6%

O=S(=O)(Oc1ccc(-c2cn3ccsc3n2)cc1)c1cccc(C(F)(F)F)c1
inactive: SR leukemia 95.2% | RPMI-8226 leukemia 97.5% | OVCAR-8 ovarian 101% | OVCAR-5 ovarian 107% | OVCAR-4 ovarian 96.5% | SK-OV-3 ovarian 108% | IGROV1 ovarian 107% | HS 578T breast 102% | NCI/ADR-RES ovarian 108%

CC(=O)OC[C@]12CC[C@@H](C(=O)/C=C/c3cccnc3)[C@@H]1[C@H]1CC[C@@H]3[C@@]4(C)CC[C@H](OC(C)=O)C(C)(C)[C@@H]4CC[C@@]3(C)[C@]1(C)CC2
inactive: OVCAR-8 ovarian 23.2% | OVCAR-5 ovarian 15.1% | SK-OV-3 ovarian 65.8% | HS 578T breast 14.5%
active: SR leukemia 6.42% | RPMI-8226 leukemia -5.49% | IGROV1 ovarian -12.9% | OVCAR-3 ovarian 8.9% | NCI/ADR-RES ovarian -14.2%

COc1cc(C(=O)c2cc(C(C)=O)c3c(C)cccn23)cc(OC)c1OC
inactive: SR leukemia 96.5% | RPMI-8226 leukemia 95.5% | OVCAR-8 ovarian 106% | OVCAR-5 ovarian 95.8% | SK-OV-3 ovarian 109% | IGROV1 ovarian 97.6% | OVCAR-3 ovarian 115% | HS 578T breast 90.7% | NCI/ADR-RES ovarian 97.9%

O=C1/C(=C/C=C/c2ccco2)SC(=S)N1Cc1ccccc1
inactive: SR leukemia 46.3% | RPMI-8226 leukemia 93.6% | OVCAR-8 ovarian 100% | OVCAR-5 ovarian 105% | SK-OV-3 ovarian 103% | IGROV1 ovarian 92.9% | HS 578T breast 104% | NCI/ADR-RES ovarian 99.8%

CCOC(=O)c1c(NC(=O)c2cccc(C(F)(F)F)c2)sc2c1CCC(=O)C2
inactive: OVCAR-8 ovarian 19.7% | OVCAR-5 ovarian 40.4% | SK-OV-3 ovarian 82.4% | IGROV1 ovarian 18.4% | OVCAR-3 ovarian 25.8% | HS 578T breast 36.5% | NCI/ADR-RES ovarian 12.5%
active: SR leukemia 8.07% | RPMI-8226 leukemia 7.65%

C#C[C@]1(O)CC[C@H]2[C@@H]3CC=C4c5sc(Nc6ccc(C)cn6)nc5CC[C@]4(C)[C@H]3CC[C@@]21C
inactive: OVCAR-8 ovarian 25.3% | OVCAR-5 ovarian 22.2% | IGROV1 ovarian 29.4% | OVCAR-3 ovarian 34% | NCI/ADR-RES ovarian 20.3%
active: SR leukemia -15% | RPMI-8226 leukemia -32% | SK-OV-3 ovarian -44.8% | HS 578T breast -11.9%

CCCCc1nc2c(N)nc3ccccc3c2n1Cc1cccc(CN)c1
inactive: RPMI-8226 leukemia 42.5% | OVCAR-8 ovarian 63.9% | OVCAR-5 ovarian 109% | OVCAR-4 ovarian 53.6% | SK-OV-3 ovarian 91.2% | IGROV1 ovarian 62.8% | HS 578T breast 67.2% | NCI/ADR-RES ovarian 93.5%
active: SR leukemia 2.23%

C[C@]12CC[C@H]3[C@@H](CC=C4C[C@@H](O)CC[C@@]43C)[C@@H]1CC[C@@H]2[C@](C)(O)CCc1cccnc1
inactive: SR leukemia 32.3% | RPMI-8226 leukemia 33.1% | OVCAR-8 ovarian 62% | OVCAR-5 ovarian 113% | SK-OV-3 ovarian 82.8% | IGROV1 ovarian 81.3% | OVCAR-3 ovarian 65.7% | HS 578T breast 56% | NCI/ADR-RES ovarian 65.9%

Cc1ccc2c(n1)C(=O)C(Cl)=C(Nc1cccc(C)c1C)C2=O
inactive: SK-OV-3 ovarian 117%
active: SR leukemia 6.7% | RPMI-8226 leukemia -12.7% | OVCAR-8 ovarian -3.5% | OVCAR-5 ovarian -29% | IGROV1 ovarian -58.4% | OVCAR-3 ovarian -97.8% | HS 578T breast -13% | NCI/ADR-RES ovarian -5.45%

CC1(C)CC[C@]2(C(=O)NCCCCCCN(CCCN)CCCN)CC[C@]3(C)C(=CC[C@@H]4[C@@]5(C)CC[C@H](O)C(C)(C)[C@@H]5CC[C@]43C)[C@@H]2C1
inactive: SR leukemia 87.2% | RPMI-8226 leukemia 100% | OVCAR-8 ovarian 99% | OVCAR-5 ovarian 96.8% | SK-OV-3 ovarian 114% | IGROV1 ovarian 101% | OVCAR-3 ovarian 106% | HS 578T breast 110% | NCI/ADR-RES ovarian 98.8%

CC(C)NC(=O)c1cc(-c2ccc(NC(=O)Nc3ccc(F)c(C(F)(F)F)c3)cc2)nc2cccnc12
inactive: SR leukemia 81.6% | RPMI-8226 leukemia 89.8% | OVCAR-8 ovarian 79.5% | OVCAR-5 ovarian 113% | SK-OV-3 ovarian 105% | IGROV1 ovarian 110% | OVCAR-3 ovarian 109% | HS 578T breast 87.6% | NCI/ADR-RES ovarian 98.2%
